# Experimental data: PubChem BioAssay AID504339 (National Center for Advancing Translational Sciences (NCATS), 2011)
# Among all 390,000 compounds or so, about 17,000 (4.4%) were called active. Inconclusive results (about 8%) are left out. Calls follow the shape of the dose curve; as a rule, active = well fitted inhibition curve with a large enough effect; inconclusive = small, poorly fitted or top-dose-only effect; inactive = no such curve, though single readings can be large or run the other way. For the sample, actives were picked, then their nearest neighbours and some compounds at random.
# Target: Lysine-specific demethylase 4A (Homo sapiens) (UniProt O75164)
# Experiment: qHTS Assay for Inhibitors of JMJD2A-Tudor Domain; also: nearly all actives have a fitted effect of over 50% in size
# Settings: AlphaScreen JMJD2A-Tudor / H3K4me3 peptide binding; series mostly up to 114 µM; activity change, negative = inhibition: at the top concentration
# % is scaled to controls: 0 for no effect and ±100 for the full control effect; potency is read from the fitted curve at half-maximal effect.
# Sequence of Lysine-specific demethylase 4A (Homo sapiens) (O75164 whole entry, looked up, the tested form may be a part): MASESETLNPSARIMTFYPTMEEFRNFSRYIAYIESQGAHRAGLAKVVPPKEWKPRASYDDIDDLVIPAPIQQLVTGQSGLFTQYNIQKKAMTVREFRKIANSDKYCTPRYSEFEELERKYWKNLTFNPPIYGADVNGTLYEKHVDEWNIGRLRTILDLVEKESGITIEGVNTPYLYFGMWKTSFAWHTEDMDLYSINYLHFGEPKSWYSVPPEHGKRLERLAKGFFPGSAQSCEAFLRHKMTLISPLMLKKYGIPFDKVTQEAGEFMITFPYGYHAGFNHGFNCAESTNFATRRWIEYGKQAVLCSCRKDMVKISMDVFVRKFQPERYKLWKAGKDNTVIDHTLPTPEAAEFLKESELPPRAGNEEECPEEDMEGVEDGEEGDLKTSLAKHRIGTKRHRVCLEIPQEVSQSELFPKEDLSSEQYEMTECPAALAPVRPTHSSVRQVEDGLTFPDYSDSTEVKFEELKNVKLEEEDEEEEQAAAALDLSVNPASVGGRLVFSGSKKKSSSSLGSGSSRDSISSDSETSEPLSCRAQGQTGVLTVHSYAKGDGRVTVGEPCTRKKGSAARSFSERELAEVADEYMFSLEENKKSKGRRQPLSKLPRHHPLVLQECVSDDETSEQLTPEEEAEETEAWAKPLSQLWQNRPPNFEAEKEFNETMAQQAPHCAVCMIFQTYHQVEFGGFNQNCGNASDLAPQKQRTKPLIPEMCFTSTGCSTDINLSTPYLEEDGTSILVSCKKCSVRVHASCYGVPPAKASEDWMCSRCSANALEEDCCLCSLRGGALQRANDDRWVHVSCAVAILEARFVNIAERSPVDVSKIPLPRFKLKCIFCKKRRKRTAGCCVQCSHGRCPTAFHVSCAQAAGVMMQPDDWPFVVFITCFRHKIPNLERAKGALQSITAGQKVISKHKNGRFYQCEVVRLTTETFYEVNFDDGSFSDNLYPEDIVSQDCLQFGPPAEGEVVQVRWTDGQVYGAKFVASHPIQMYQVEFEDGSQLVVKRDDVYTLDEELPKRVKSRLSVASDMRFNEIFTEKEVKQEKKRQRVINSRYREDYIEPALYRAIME
Structure (SMILES),"activity change, negative = inhibition",Potency
O=C(Cn1c(=O)n(CC2CS2)c2ccccc21)N1CCCCC1 (configuration not stated),-0.687% (inactive),
O=P1(Oc2ccccc2)CC(O)C(O)C(COCc2ccccc2)O1 (configuration not stated),-14.5% (inactive),
CCOCCc1c(O)[nH]c(=S)[nH]c1=O,,79.4 µM (active)
CC1CCCCN1Cc1cccnc1 (configuration not stated),,8.91 µM (active)
CCN1CCN(C(=O)Cc2coc3cc(C)cc(C)c23)CC1,-17.1% (inactive),
CC12CCC(O)CC1CCC1C2CCC2(C)C(C(=O)CC(O)C(F)(F)F)CCC12 (configuration not stated),-4.17% (inactive),
CC1CC=CCC12C(=O)NC(=S)NC2=O (configuration not stated),-2.78% (inactive),
CC=C(C)C(=O)OC1CCN2CC=C(COC(=O)C(O)(C(C)OC)C(C)(C)O)C12 (configuration not stated),-10.3% (inactive),
COC1=CC=C2[C@H]3Cc4ccc(OC)c5c4[C@@]2(CCN3C)C1O5 (some centres not stated),-11% (inactive),
CC(C)c1ccc(-n2c(O)c(/C=N/N3CCOCC3)c(=O)[nH]c2=S)cc1,-11.7% (inactive),
CCOP(=S)(OCC)SCOC(=O)NCC(=O)OC,9.97% (inactive),
O=c1c2ccccc2nc(-c2ccc(Cl)cc2Cl)n1-c1ccncc1,-3.7% (inactive),
COCc1cc(OC(=O)N(C)C)nc(-c2ccc(C)c(Cl)c2)n1,28.4% (inactive),
COC(=O)C1=C(c2ccc(Cl)c(C(F)(F)F)c2)C[C@@H]2CC[C@H]1N2C(=O)NC1CC1,-5% (inactive),
Cc1ccccc1NC(=O)COC(=O)c1cc(C)n(C2CC2)c1C,-15.8% (inactive),
CN1CCN(C(=S)SCC(=O)Nc2ccc(Cl)cc2C(=O)c2ccccc2)CC1,,44.7 µM (active)
CCOC(=O)C1(c2ccccc2)CCN(CC(O)c2ccc(NC(C)=O)cc2)CC1 (configuration not stated),-19.3% (inactive),
Cc1cccc(Cn2cccc(C(=O)Nc3ccc4c(c3)OCCO4)c2=O)c1,-24.4% (inactive),
COC1=C[C@@H]2[C@@H]3Cc4ccc(OC)c(O)c4[C@]2(CCN3C)CC1=O,-11.5% (inactive),
CCC1(C)CC(CCNCc2ccc(N(C)C)cc2)(c2ccc(F)cc2)CCO1 (configuration not stated),,44.7 µM (active)
COc1ccc(N2C(=O)/C(=C/c3ccco3)C(=O)NC2=S)cc1,,10 µM (active)

Structure (SMILES),"activity change, negative = inhibition",Potency
C[C@]12CCC3C(CC[C@H]4[C@H](O)[C@H](O)CC[C@]34C)C1CCC2=O (some centres not stated),2.07% (inactive),
O=C1NC(=O)N(Cc2ccco2)C(=O)/C1=C\c1ccc(-c2ccc(F)cc2)o1,-24.6% (inactive),
CN(C)c1ccc(/C=C2\CC3C4CC=C5CC(O)CCC5(C)C4CCC3(C)C2=O)cc1 (configuration not stated),-26.2% (inactive),
O=C1NC(=O)C(CCOc2ccccc2)(CCc2ccccc2)C(=O)N1,12.6% (inactive),
COc1ccc(-n2c(O)c(C(C)=Nc3ccc4c(c3)CCC4)c(=O)[nH]c2=O)cc1,-6.38% (inactive),
CCCC[N+]1(C)C2CC(OC(=O)C(CO)c3ccccc3)CC1C1OC12 (configuration not stated),-1.44% (inactive),
c1cncc(CNCCc2c[nH]c3ccccc23)c1,-11.6% (inactive),
CN(C)C(=O)Oc1cc(OC(=O)N(C)C)cc(C(O)CNC(C)(C)C)c1 (configuration not stated),,inactive
Cc1ccc(Cn2nnnc2CN2CCC(n3nnc4ccccc43)CC2)cc1,,50.1 µM (active)
O=C(O)COc1ccccc1/C=C1\C(=O)NC(=O)N(CCC2=CCCCC2)C1=O,-0.699% (inactive),
CCC(=O)CC(c1ccc([N+](=O)[O-])cc1)c1c(O)c2ccccc2oc1=O (configuration not stated),-5.04% (inactive),
CCOc1ccc(CN(CCCl)CCCl)cc1C(=O)OC,,25.1 µM (active)
CCOC(=O)C1(Cc2ccc(Cl)cc2)CCN(C(C)CCn2cccn2)CC1 (configuration not stated),-25.9% (inactive),
c1ccc(C(CN2CCCCC2)c2ccccc2)cc1,-9.59% (inactive),
CCN(CC)C(=O)c1ccc(NC(=O)c2cc(-n3cnnc3)ccc2Cl)cc1,-15.3% (inactive),
COc1ccccc1N=C1SCCCN1C,,56.2 µM (active)
Cc1nc2ccccn2c1P(=S)(N1CCCCC1)N1CCCCC1,-16.4% (inactive),
O=C1NC(=O)N(c2ccc(F)cc2)C(=O)/C1=C/c1ccc2c(c1)CCCN2Cc1ccccc1,-30.8% (inactive),
CCN(CC)CCOC(=O)c1cc2cc(COC)ccc2o1,,56.2 µM (active)
NCCc1c[nH]c2ccc(O)cc12,-26.6% (inactive),
CN(C)C(=O)NC(O)C(Cl)(Cl)Cl (configuration not stated),-1.74% (inactive),

Structure (SMILES),"activity change, negative = inhibition",Potency
CCN1C(=O)NC(=O)C2(CCCC2)C1=O,-12.5% (inactive),
CC(C)N(CC#CCC1(O)c2ccccc2-c2ccccc21)C(C)C,-4.64% (inactive),
CCC(=O)OC(Cc1ccccc1)(c1ccccc1)C(C)CN(C)C (configuration not stated),-23.4% (inactive),
COP(=O)(OC)C(NC(=O)c1ccc(C)cc1)C(Cl)(Cl)Cl (configuration not stated),1.03% (inactive),
OC(CNC1CCCCC1)c1ccccc1 (configuration not stated),-6.35% (inactive),
CC[N+](CC)(CC)CCCCCCCCCC[N+](CC)(CC)CC,-8.14% (inactive),
Clc1cccc(Cl)c1Cl,-15.2% (inactive),
COC(=O)N(c1ccc(OC)cc1)P1(=S)OCCC(C)O1 (configuration not stated),,79.4 µM (active)
C=C(C)C1(CCCC)C(=O)NC(=S)NC1=O,-10.4% (inactive),
O=C(C1CCN(CC2CCCCC2)CC1)N1CCCC1,,50.1 µM (active)
c1cc2c(cc1[C@H]1OC[C@H]3[C@@H]1CO[C@@H]3c1ccc3c(c1)OCO3)OCO2,-20.7% (inactive),
c1cc2c(cc1C1OCC3C(c4ccc5c(c4)OCO5)OCC13)OCO2 (configuration not stated),-4.08% (inactive),
CC(CC(C#N)(c1ccccc1)c1ccccc1)N1CCCCC1 (configuration not stated),-3.5% (inactive),
COC(=O)C1=C(c2ccc(Cl)c(C(F)(F)F)c2)C[C@@H]2CC[C@H]1N2C(=O)NC(C)C,-15.9% (inactive),
O=C(O)C1CSC(c2cccnc2)N1 (configuration not stated),,7.94 µM (active)
COC(=O)C1=C(c2ccccc2)C[C@@H]2CC[C@H]1N2C(=O)N1CCCCC1,-13.1% (inactive),
O=C(Cc1ccc(Cl)cc1)NCCN1CCN(C(=O)Cc2ccc(Cl)cc2)CC1,-13.7% (inactive),
O=C(N/N=C/c1c(O)n(C2CC2)c(=S)[nH]c1=O)c1ccccc1,,56.2 µM (active)
CN(C)CC1Oc2ccccc2OC1(O)c1ccccc1 (configuration not stated),10% (inactive),
CCC(C)(O)C(=O)OC1C(=O)OC2CC3C(C)=CC(=O)C(O)C3(C)C3C4(O)OCC23C1C(C)C4O (configuration not stated),-7.64% (inactive),
CCOC(=O)CC(SP1(=S)OCC2(CCCCO2)C(C2CCCCO2)O1)C(=O)OCC (configuration not stated),14.5% (inactive),

Structure (SMILES),"activity change, negative = inhibition",Potency
COCCNC(=O)CN1C2CCC1CC(O)(c1cccnc1)C2 (configuration not stated),-0.69% (inactive),
COc1cc([C@@H]2c3cc4c(cc3[C@H](OC(C)=O)[C@H]3COC(=O)[C@H]23)OCO4)cc(OC)c1OC,-12.1% (inactive),
c1cc2c(cc1CCNC1CCCCCC1)OCO2,,3.16 µM (active)
S=P(c1ccccc1)(c1ccccc1)c1c(-c2ccccc2)[nH]c2ccccc12,-27.2% (inactive),
COc1ccc(CN2C(=O)NC(=O)/C(=C\c3ccc(OC)c(OC)c3OC)C2=O)cc1,,56.2 µM (active)
O=C(COC(=O)c1ccccc1)Nc1ccc(Cl)cc1C(=O)c1ccccc1,6.97% (inactive),
O=C1NC(=O)N(c2ccccc2)C(=O)/C1=C/c1ccc([N+](=O)[O-])s1,,56.2 µM (active)
COC(=O)C1=C(c2ccc(F)cc2F)C[C@@H]2CC[C@H]1N2C(=O)NC1CC1,-13.4% (inactive),
C=Cn1ccnc1P(=S)(c1cc(N(CC)CC)ns1)c1nccn1C=C,-26.7% (inactive),
CCc1cccc2c(C#N)cn(CC(=O)N3CCOCC3)c12,-5.97% (inactive),
COC(=O)C1=C(c2c(C)noc2C)C[C@@H]2CC[C@H]1N2C(=O)NCc1ccc2c(c1)OCO2,-0.714% (inactive),
Cc1ccc(N(C)C(=O)Oc2cccc3ccc(C)nc23)cc1,-1.27% (inactive),
O=C(C1CC(=O)N(C2CCCC2)C1)N1CCC2(CC1)OCCO2 (configuration not stated),-3.52% (inactive),
O=C(Cc1ccccc1[N+](=O)[O-])N1CCN(Cc2ccc3c(c2)OCO3)CC1,-22.4% (inactive),
COC1C(O)C(C)OC(OC2CCC3(C=O)C(CCC4C3CCC3(C)C(C5=CC(=O)OC5)CCC43O)C2)C1O (configuration not stated),-1.36% (inactive),
COC(=O)C1=C(c2cc3ccccc3s2)C[C@@H]2CC[C@H]1N2C(=O)NCc1cccc2ccccc12,-13.7% (inactive),
C[C@]12CCC3C(CC[C@H]4[C@H](O)[C@H](O)CC[C@]34C)C1CC[C@@H]2O (some centres not stated),0% (inactive),
Cc1ccccc1N1C(=O)NC(=O)/C(=C\c2cc(C)n(C)c2C)C1=O,-16.1% (inactive),
Oc1ccc2c3c1OC1[C@H](O)CC[C@@]4(O)[C@@H](C2)N(CC2CC2)CC[C@]314 (some centres not stated),,inactive
